KB-V1 MDR tox: KB-V1 MDR subline cytotoxicity; KB-V1 MDR cells viability, CellTiter-Glo, 72 h; Potency, µM (titrated, usually from 46.1 µM), usual class: cytotoxic; 400,000 compounds, 3.4% hits; AID 1347076; note: % is set by controls: 0 for no effect and ±100 for the full control effect; nearly all actives have a fitted effect of over 60% in size
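Cytotoxicity toward P-gp-expressing KB-V1 cells was determined as loss of CellTiter-Glo luminescence after 72 h at 37 degrees C. Compounds were tested in quantitative HTS format across a concentration range, with curves fitted to normalized data.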
HT1080-NT tox: kills 2HG-producing HT-1080-NT fibrosarcoma cells; Potency, µM (titrated, usually from 46.1 µM), inactives show at the highest dose activity, negative = less viability, usual class: cytotoxic; 360,000 compounds, 1.6% hits; HT-1080-NT fibrosarcoma viability, CellTiter-Glo ATP luminescence, 48 h; AID 686970;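 note: NT is the 2HG producing partner of a matched IDH1 knockdown line; 0% = DMSO-treated cells and -100% = media-only wells without cells; nearly all actives have a fitted effect of over 55% in size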
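Fibrosarcoma NT cells, 750 per well in 5% FBS RPMI, were exposed to compound for 48 hours. Viability: CellTiter-Glo luminescence.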
HT1080 IDH1KD tx: toxicity to HT-1080 IDH1 knockdown cells (counter line); AID 686971; HT-1080 IDH1 knockdown viability, ATP luminescence, 48 h; Potency, µM (highest dose often 46.1 µM), without a hit: at the top dose activity, negative = toxicity, usual class: cytotoxic; 360,000 compounds, 2% hits;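 note: 0% = DMSO wells and -100% = cell-free medium wells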
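HT-1080-IDH1KD cells (IDH1 knocked down), 750/well in RPMI with 5% FBS, treated with compound 48 h at 37 degrees C. Viability by CellTiter-Glo luminescence, normalised to DMSO and no-cell wells; concentration-response curves classed.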
SW480 rereplic: DNA re-replication induction in SW480 cells | SW480 DNA re-replication, Hoechst DNA content imaging, 48 h | Potency, µM (series often up to 46.1 µM), for the others: at the top dose re-replication activation, usual class: activators | 340,000 compounds, 1.8% hits | AID 624297; note: % of control where 0% means no effect; nearly all actives have a fitted effect of over 55% in size
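Image-based read-out: total Hoechst fluorescence of nuclei (405 nm excitation, 500-530 nm emission), with hits raising the fraction of high-intensity nuclei. SW480 colon cells incubated 48 hr with compounds at 37 C.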
KB-3-1 tox: KB-3-1 parental cell cytotoxicity. AID 1347075. Potency, µM (series often up to 46.1 µM), most hits filed as cytotoxic. 400,000 compounds, 1.4% hits. KB-3-1 viability, CellTiter-Glo ATP luminescence, 72 h; note: % is set by controls: 0 for no effect and ±100 for the full control effect; nearly all actives have a fitted effect of over 60% in size
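Viability of parental KB-3-1 cells, measured by CellTiter-Glo luminescence, followed a 72 h incubation at 37 °C with pinned compounds in phenol-red-free DMEM containing 10% FBS.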
MCF10A rerep: induces DNA re-replication in MCF 10a normal breast cells; MCF 10A DNA re-replication, Hoechst nuclear intensity, 48 h; Potency, µM (doses to about 46.1 µM), without a hit: top-dose activity, positive = re-replication, usual class: activators; 350,000 compounds, 2.9% hits; AID 624296; note: % of control where 0% means no effect; nearly all actives have a fitted effect of over 50% in size
An asterisk follows results filed as active; i = inactive; ? = inconclusive; . = no result shown. This is a sample that favours compounds with a hit; in the whole collection about 8% have one here. Calls come from the whole dose curve; as a rule, active = well fitted curve in the direction sought with a large enough effect; inconclusive = small, poorly fitted or top-dose-only effect, or another doubt; inactive = no such curve, though single readings can be large; an effect the other way counts as inactive or inconclusive. Potency is the fitted concentration of half-maximal effect.

SMILES	KB-V1 MDR tox	HT1080-NT tox	HT1080 IDH1KD tx	SW480 rereplic	KB-3-1 tox	MCF10A rerep
C(=C\c1ccccn1)/c1ccccc1	i	.	.	.	?	.
O=S(=O)(c1ccc(F)cc1)N1CCN(C(=S)NC2CC2)CC1	i	-2%	-4%	0.58µM*	i	1%
CCC(C(=O)NCCc1ccc(OC)c(OC)c1)n1nc(C)c2sc3ccccc3c2c1=O (centres undefined)	i	.	.	.	i	.
COc1ccc(NS(=O)(=O)c2cc(Br)cc3c2N(C(C)=O)CC3)cc1	9.2µM*	18µM*	12µM*	6.5µM*	4.1µM*	18µM*
COC(=O)C(=Cc1ccc(OCc2ccc([N+](=O)[O-])cc2)c(OC)c1)C(=O)OC	?	?	?	25%	i	1.5µM*
COc1cccc(NC(=O)CN(C)CC(=O)c2c(C)[nH]c3ccccc23)c1	i	-2%	-1%	-15%	i	5%
Cc1ccc(C(=O)N2CCN(c3ccccc3)CC2)cc1C	i	-1%	2%	-1%	i	-2%
COc1ccc(Cn2cc(CN3CCc4onc(-c5ccc(Br)cc5)c4C3=O)nn2)cc1	21µM*	?	?	.	?	.
CCCc1nnc(NC(=O)c2cccc(OC)c2)s1	18µM*	5%	20%	-4%	i	4%
COC(=O)c1cc(OC)c(OC)cc1NC(=O)Cc1ccccc1[N+](=O)[O-]	2.3µM*	1%	?	-8%	i	-17%
O=C(C[n+]1cccc(Br)c1)c1ccc(Br)cc1	i	.	.	.	i	.
c1c2c(cc3sc(N4CCOCC4)nc13)OCCO2	21µM*	-25%	?	-4%	?	1%
Cc1c(-c2ccc(Cl)cc2)c(=O)oc2c(CN3CCN(C)CC3)c(O)ccc12	i	.	.	.	i	.
Cc1cccc(-n2nnc(C(=O)NCc3ccc4c(c3)OCO4)c2N)c1	?	3%	3%	-2%	i	23%
COc1ccc(CNCCC(c2ccc(OC)cc2)c2ccccc2OC)cc1 (centres undefined)	?	15µM*	21µM*	?	?	?
OCC[n+]1ccc(/C=C/c2c[nH]c3ccccc23)cc1	i	-2%	-9%	22%	?	?
CCOc1ccccc1CNC(=O)c1cccc(NC(=O)c2nsc3ccccc23)c1	i	.	.	.	i	.
O=C(Nc1nccs1)[C@@H]1CC=C[C@@H]2CCN(Cc3ccc(Cl)c(Cl)c3)C(=O)[C@@H]21	?	.	.	.	i	.
Cc1ccc(-c2cc3nc(-c4ccccc4)cc(N4CCC5(CC4)OCCO5)n3n2)cc1	i	-3%	8%	18µM*	i	?
Cc1ccc(C)c(N2CCN(CCCNC(=O)Cn3c(-c4cccs4)cc4ccccc43)CC2)c1	i	.	.	.	i	.
COc1cccc(C(c2sc3nc(-c4ccco4)nn3c2O)N2CCC(C)CC2)c1 (centres undefined)	i	.	.	.	i	.
c1ccc(CNc2ncnc3nc(N4CCOCC4)[nH]c23)cc1	i	.	.	.	?	.
Nc1nc(-c2ccccc2)nc2sc3c(c12)CCCC3	23µM*	-4%	-10%	?	i	?
Cc1ccc2nc(SCc3nc4ccccc4c(=O)[nH]3)[nH]c2c1	?	-13%	-11%	1%	i	?
O=C(NCCCN1CCN(c2cccc(Cl)c2)CC1)c1ccc2nc(Cc3ccccc3)oc2c1	?	.	.	.	15µM*	.
O=C(c1ccc([N+](=O)[O-])s1)N1CCN(c2cccc(Cl)c2)CC1	16µM*	4%	6%	?	?	?
CCN(C(=O)c1ccco1)c1nc(-c2ccc(OC)cc2)cs1	i	4%	0%	0%	i	15%
Cc1cc[n+](CC(=O)c2ccc(NC(=O)c3ccccc3)cc2)cc1	i	-1%	0%	-31%	?	1.3µM*

Bioassay records from PubChem.
